# Measured values: PubChem BioAssay AID1981 (Southern Research Specialized Biocontainment Screening …, 2009)
# In all, about 2,200 compounds went through this assay and about 480 (22%) were called active. The list is a sample of the results. Measured potencies and affinities stand elsewhere. A number with no mark means an inactive call. How the calls were made is not given here.
# Assay: S. Typhimurium GFP fluorescence dose response in modified counterscreen for PhoP regulon inhibitor project (AID 1981);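 further: 0% = induced DMSO wells and 100% = uninduced wells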
# Conditions: 4 h; series mostly up to 150 µM; inhibition: at the top concentration
row,Compound,inhibition [%]
1,Oc1ccc(C=Nc2cccc3ncccc23)c(O)c1,15.1
2,O=C(COc1ccccc1)NC(=S)Nc1ccc2c3c(cccc13)CC2,3.59
3,Cc1c(C)n(Cc2ccccc2)c2ncnc(NN)c12,7.72
4,O=C(NCCCN1CCCC1=O)c1ccc(Cl)c(NS(=O)(=O)c2ccc(F)cc2)c1,3.52
5,Cc1ccc(NC(=O)C(=O)NCCOc2ccccc2Cl)cc1,-11.4
6,CN(CCC(=O)Nc1ccc(Br)cc1)Cc1ccccc1,10.8
7,COc1ccccc1CC(=O)N1CCN(c2ccccn2)CC1,-30
8,COC(=O)c1ccc2nc(C(F)(F)F)[nH]c2c1,3.82
9,O=c1cc(-c2ccc([N+](=O)[O-])cc2)nc2cc(-c3ccc(Cl)cc3)[nH]n12,-9.22
10,COC(=O)c1c(C(=O)OC)c(-c2cccc(C)c2)n2c1CS(=O)(=O)C2,-3.11
11,O=C(NCc1ccc2c(c1)OCO2)c1ccc(-n2cnnn2)cc1,-1.24
12,COC(=O)c1ccccc1NC(=O)CS(=O)(=O)Cc1nc(-c2ccc(C)cc2)oc1C,-3.17
13,COCCn1cc(C(=O)N2CCC(C)CC2)c2c3ccccc3n(C)c2c1=O,-18.2
14,C=CCNc1ncnc2c1[nH]c1ccc(Cl)cc12,29.7
15,C=CCNc1ncnc2c1[nH]c1ccc(C)cc12,35.9
16,O=c1cc(Cc2ccccc2)[nH]c(=S)[nH]1,32.9
17,CCNC(=O)COC(=O)CCC(=O)c1cccs1,14.6
18,Cc1cccc(OCC(=O)N2CCN(Cc3ccncc3)CC2)c1,-3.8
19,O=C(CN(c1ccc(F)cc1)S(=O)(=O)c1ccc2c(c1)OCCO2)NCc1cccnc1,-5.53
20,COc1ccc(-c2ccc3c(N)c(C(=O)c4cccc(OC)c4)sc3n2)cc1,16.2
21,N#Cc1nc(-c2ccco2)oc1NCCCN1CCOCC1,-7.05
22,CCSc1cc(N2CCCC2)nc(-c2cccc(C)c2)n1,-4.48
23,COc1cccc(-n2c(SCC(=O)Nc3ccc4c(c3)CCC4)nc3ccccc3c2=O)c1,19.7
24,CCOc1ccc(NC(=O)CCC(=O)n2nc(C)cc2C)cc1,1.24

row,Compound,inhibition [%]
1,Cc1ccc(CNC(=O)C2CCCN(S(=O)(=O)c3c(C)noc3C)C2)cc1 (configuration not stated),1.56
2,O=C(c1ccccc1S(=O)(=O)NCc1ccccc1)N1CCCC1,-24.7
3,CC(=O)Nc1ccc(-n2nnnc2SCC(=O)Nc2cccc(NC(=O)c3ccco3)c2)cc1,2.42
4,O=[N+]([O-])c1ccccc1/C=N/N1CCN(c2ccncc2S(=O)(=O)N2CCCCC2)CC1,-9.65
5,C=CCNC(=O)CC(=O)N/N=C/c1ccc(C(=O)OC)cc1,1.15
6,Cc1ccc(Cn2c(=N)n(CC(=O)c3ccc([N+](=O)[O-])cc3)c3ccccc32)cc1,-11.2
7,COc1ccc(/C=N/NC(=O)CC(=O)NCc2cccnc2)cc1,-0.29
8,Cc1ccc(C(=O)NC(=S)Nc2cccc3c(C)cc(C)nc23)cc1,-12.6
9,COC(=O)c1ccc(Nc2cc(C)nc3ccccc23)cc1,-13
10,COc1ccc2nc(-c3ccccc3)cc(OC)c2c1,-1.78
11,CN1c2ccccc2C(C)(C)[C@]12C=Cc1cc(O)ccc1O2,8.27
12,CC(=O)Nc1cccc(OC(=O)c2ccoc2C)c1,-14.3
13,Nc1ccc(C2(c3ccc(N)cc3)c3ccccc3-c3ccccc32)cc1,18.9
14,Cc1ccc(C(=O)NCC(=O)OCC(=O)N2CCCc3ccccc32)cc1,-12.3
15,O=C(N/N=C/c1cn(-c2ccccc2)nc1-c1ccc(F)cc1)c1ccc2c(c1)OCO2,30.2
16,O=C(NNC(=O)c1ccccc1-n1cccc1)c1ccc(Cl)c(Cl)c1,-16.2
17,O=C(Cn1ncc2c(=O)oc3ccccc3c21)N1CCN(c2ccccn2)CC1,2.19
18,CC(C)Nc1cc(C(F)(F)F)nc(-c2ccccn2)n1,-21.8
19,O=C1c2ccccc2C(=O)N1Cc1nc(-c2ccccn2)no1,-13.3
20,N#Cc1ccc(N=c2ssnc2Cl)cc1,8.15
21,CC(C)CCNC(=O)C(c1ccco1)N(Cc1ccc(F)cc1)C(=O)c1snc(C(N)=O)c1N (configuration not stated),-5.54
22,COc1cc(C2C(C(=O)c3ccc(C)o3)=C(O)C(=O)N2CCc2ccccc2)ccc1O (configuration not stated),11.2
23,NC(=O)c1c(NC(=O)CN2C(=O)CCC2=O)sc2c1CCCCC2,-16.9
24,CC(C)(C)C1CCc2c(sc(NC(=O)c3cccs3)c2C(=O)N2CCCCC2)C1 (configuration not stated),8.2

row,Compound,inhibition [%]
1,CCOC(=O)c1c(NC(=O)Nc2ccc(C)cc2)sc2c1CCN(C)C2,-0.83
2,O=[N+]([O-])c1ccc(-n2nnnc2-c2ccccc2)c([N+](=O)[O-])c1,14.8
3,CN(C)C(CNC(=O)Nc1cccc(Cl)c1)c1cccnc1 (configuration not stated),3.94
4,Cc1cc2c(c(=O)n1C)C(Cc1ccccc1)C(C#N)=C(N)O2 (configuration not stated),-7.35
5,OC1(c2cccc(C(F)(F)F)c2)CCN(c2ncnc3c2[nH]c2ccccc23)CC1,3.4
6,COc1ccc2c(c1)CC/C(=C\Nc1ccc3c(c1)OCO3)C2=O,-7
7,COc1ccc(C2C=C(c3ccc(Cl)cc3)Nc3nc(NC(C)=O)nn32)cc1 (configuration not stated),-1.96
8,CCCSc1ncc(Cl)c(C(=O)Nc2ccc(S(=O)(=O)N3CC(C)OC(C)C3)cc2)n1 (configuration not stated),-15.2
9,O=C(NC1CC1)C1=NOC(CNc2ncc(C(F)(F)F)cc2Cl)C1 (configuration not stated),-16
10,O=C(NCc1cccnc1)c1cc2ccccc2oc1=O,-21.1
11,CC(=O)N1N=C(c2ccco2)CC1c1ccc(Br)cc1 (configuration not stated),22.8
12,O=C1NC(=O)C(=C2CCCCCC2)S1,16
13,Cc1ccc(-c2csc(N=C(N)N)n2)cc1,31.5
14,Clc1ccc(OCCN2CCN(c3ncnc4sccc34)CC2)cc1,-10.9
15,c1ccc(OCCCN2CCCC2)cc1,-12.3
16,COc1ccc(Br)cc1C(=O)NCc1cccnc1,-7.4
17,Clc1ccccc1OCCn1ccnc1,-5.79
18,NC(=O)N1OCC2COc3ccc4ccccc4c3C21 (configuration not stated),-6.03
19,Cc1ccccc1CS(=O)(=O)c1snnc1C,-7.82
20,O=C(CNC(=O)c1ccco1)OCC(=O)c1ccc2c(c1)CCCC2,6.72
21,Cc1cc(=O)[nH]c(N/N=C/c2c[nH]c3ccccc23)n1,-13.5
22,Fc1ccc(-c2n[nH]c(=S)n2/N=C/c2c[nH]c3ccccc23)cc1,-21.6
23,CSc1ccc(C(=O)/C=C/c2ccc(N)cc2)cc1,1.48
24,O=C(O)C1CCCN1S(=O)(=O)c1ccc2[nH]c(=O)c(=O)[nH]c2c1 (configuration not stated),1.08
